The values that follow come from ChEMBL document CHEMBL1961873, “Compounds: GSK PKIS; Assays: Nanosyn kinase panel” (2012).

Assay [1] has as its target Sphingosine kinase 1 (Homo sapiens) (UniProt Q9NYA1). The note with it: at 1 µM.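 Also: mean SPHK1 inhibition value reported from the GSK PKIS kinase panel screen.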
Assay [2] concerns the target T1, Sphingosine kinase 2 (Homo sapiens) (UniProt Q9NRA0).
T1 sequence (whole entry): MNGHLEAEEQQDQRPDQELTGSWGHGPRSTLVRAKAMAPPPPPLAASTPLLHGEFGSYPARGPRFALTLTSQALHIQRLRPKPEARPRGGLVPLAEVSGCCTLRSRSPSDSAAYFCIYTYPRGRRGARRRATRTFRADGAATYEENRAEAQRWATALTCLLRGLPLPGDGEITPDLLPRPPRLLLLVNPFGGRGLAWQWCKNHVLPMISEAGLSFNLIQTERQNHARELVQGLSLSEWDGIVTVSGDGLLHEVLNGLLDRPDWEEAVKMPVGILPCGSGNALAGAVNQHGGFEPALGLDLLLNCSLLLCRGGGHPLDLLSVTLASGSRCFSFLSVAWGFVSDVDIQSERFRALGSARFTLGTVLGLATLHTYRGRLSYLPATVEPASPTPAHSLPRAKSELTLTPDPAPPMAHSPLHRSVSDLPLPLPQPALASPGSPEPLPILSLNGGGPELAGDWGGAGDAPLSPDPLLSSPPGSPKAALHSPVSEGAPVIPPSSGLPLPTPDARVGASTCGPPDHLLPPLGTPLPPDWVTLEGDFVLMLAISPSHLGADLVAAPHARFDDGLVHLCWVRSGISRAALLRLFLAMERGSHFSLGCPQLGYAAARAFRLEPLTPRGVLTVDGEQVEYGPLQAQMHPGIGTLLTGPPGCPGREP
The note with it: at 0.1 µM.

The target of assay [3] is T1, Sphingosine kinase 2 (Homo sapiens). Particulars: at 1 µM.
Assay [4] deals with Casein kinase II subunit alpha (Homo sapiens) (UniProt P68400). The note with it: at 0.1 µM.
Casein kinase II subunit alpha (Homo sapiens), sequence (P68400 whole entry, looked up): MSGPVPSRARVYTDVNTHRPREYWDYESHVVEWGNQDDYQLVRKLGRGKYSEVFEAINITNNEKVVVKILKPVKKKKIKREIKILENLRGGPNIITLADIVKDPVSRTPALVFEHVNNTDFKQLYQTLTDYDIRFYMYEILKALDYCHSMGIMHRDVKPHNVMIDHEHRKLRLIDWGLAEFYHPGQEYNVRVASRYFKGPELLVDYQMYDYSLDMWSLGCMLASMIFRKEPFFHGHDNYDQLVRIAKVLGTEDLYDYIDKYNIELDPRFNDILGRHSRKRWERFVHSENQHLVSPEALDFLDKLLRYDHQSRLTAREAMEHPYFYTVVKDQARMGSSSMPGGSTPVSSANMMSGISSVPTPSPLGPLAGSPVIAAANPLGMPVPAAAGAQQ
Assay [5] shares this target. The note with it: at 1 µM.
Assay [6] addresses T2, Inhibitor of nuclear factor kappa-B kinase subunit alpha (Homo sapiens) (UniProt O15111).
T2 sequence (whole entry): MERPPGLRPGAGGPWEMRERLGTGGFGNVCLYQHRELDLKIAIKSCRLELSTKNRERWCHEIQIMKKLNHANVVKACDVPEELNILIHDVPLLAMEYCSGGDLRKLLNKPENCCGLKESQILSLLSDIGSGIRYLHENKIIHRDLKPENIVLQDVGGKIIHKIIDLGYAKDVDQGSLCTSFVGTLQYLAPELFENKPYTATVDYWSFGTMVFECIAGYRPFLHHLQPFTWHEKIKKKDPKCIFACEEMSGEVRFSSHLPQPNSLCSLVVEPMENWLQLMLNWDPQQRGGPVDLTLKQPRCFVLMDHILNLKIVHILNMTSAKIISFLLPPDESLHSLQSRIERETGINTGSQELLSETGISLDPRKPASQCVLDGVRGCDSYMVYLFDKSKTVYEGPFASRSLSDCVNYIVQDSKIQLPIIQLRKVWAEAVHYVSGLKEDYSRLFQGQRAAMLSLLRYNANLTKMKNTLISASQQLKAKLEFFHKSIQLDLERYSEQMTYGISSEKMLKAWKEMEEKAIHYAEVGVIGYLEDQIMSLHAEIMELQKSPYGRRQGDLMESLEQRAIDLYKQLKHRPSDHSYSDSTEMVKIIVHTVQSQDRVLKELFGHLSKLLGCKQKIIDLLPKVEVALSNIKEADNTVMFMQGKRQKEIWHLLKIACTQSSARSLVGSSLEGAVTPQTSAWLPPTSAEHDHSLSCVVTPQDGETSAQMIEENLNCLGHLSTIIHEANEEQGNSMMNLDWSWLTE
Particulars: at 0.1 µM.

For assay [7], the target named is T2, Inhibitor of nuclear factor kappa-B kinase subunit alpha (Homo sapiens). The note with it: at 1 µM.
Assay [8] has as its target T3, Inhibitor of nuclear factor kappa-B kinase subunit beta (Homo sapiens) (UniProt O14920).
T3 sequence (whole entry): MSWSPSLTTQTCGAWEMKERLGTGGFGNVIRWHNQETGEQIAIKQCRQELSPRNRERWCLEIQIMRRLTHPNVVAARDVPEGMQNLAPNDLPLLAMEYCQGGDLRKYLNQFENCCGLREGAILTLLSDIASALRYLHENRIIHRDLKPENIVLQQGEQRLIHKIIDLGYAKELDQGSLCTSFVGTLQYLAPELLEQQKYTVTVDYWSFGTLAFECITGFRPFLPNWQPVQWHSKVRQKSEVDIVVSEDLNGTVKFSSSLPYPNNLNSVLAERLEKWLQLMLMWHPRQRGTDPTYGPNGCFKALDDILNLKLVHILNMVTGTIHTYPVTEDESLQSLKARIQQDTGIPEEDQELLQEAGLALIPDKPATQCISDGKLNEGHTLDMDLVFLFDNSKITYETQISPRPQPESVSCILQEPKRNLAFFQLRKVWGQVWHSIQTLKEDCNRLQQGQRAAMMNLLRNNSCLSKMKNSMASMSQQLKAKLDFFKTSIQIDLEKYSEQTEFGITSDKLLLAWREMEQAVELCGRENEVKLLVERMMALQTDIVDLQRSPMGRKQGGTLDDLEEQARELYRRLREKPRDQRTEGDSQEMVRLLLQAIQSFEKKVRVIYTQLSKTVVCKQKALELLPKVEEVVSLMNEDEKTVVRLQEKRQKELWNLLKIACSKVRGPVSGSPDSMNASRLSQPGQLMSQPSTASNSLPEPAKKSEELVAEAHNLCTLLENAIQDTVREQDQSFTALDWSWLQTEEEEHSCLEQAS
Particulars: at 0.1 µM.

Assay [9] addresses T3, Inhibitor of nuclear factor kappa-B kinase subunit beta (Homo sapiens). The note with it: at 1 µM.
Assay [10] has as its target T4, Inhibitor of nuclear factor kappa-B kinase subunit epsilon (Homo sapiens) (UniProt Q14164).
T4 sequence (whole entry): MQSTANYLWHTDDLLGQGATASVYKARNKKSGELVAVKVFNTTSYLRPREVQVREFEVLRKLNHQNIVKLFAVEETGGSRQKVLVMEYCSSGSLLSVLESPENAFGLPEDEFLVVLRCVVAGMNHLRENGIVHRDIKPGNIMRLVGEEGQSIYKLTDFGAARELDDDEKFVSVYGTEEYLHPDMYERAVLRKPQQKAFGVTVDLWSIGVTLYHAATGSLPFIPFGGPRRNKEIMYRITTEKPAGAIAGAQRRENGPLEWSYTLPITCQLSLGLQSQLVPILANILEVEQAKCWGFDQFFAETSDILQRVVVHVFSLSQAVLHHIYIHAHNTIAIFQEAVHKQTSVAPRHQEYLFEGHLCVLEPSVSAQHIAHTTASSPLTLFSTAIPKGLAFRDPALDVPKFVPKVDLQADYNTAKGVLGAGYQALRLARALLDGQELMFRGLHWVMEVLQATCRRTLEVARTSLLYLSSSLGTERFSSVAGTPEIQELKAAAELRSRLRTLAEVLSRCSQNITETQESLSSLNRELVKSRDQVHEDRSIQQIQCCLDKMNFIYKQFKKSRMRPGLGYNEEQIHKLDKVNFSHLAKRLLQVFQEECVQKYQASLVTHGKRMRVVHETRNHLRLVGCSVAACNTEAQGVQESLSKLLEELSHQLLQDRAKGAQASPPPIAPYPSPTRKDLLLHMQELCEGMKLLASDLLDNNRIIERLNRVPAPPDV
Particulars: at 0.1 µM.

For assay [11], the target named is T4, Inhibitor of nuclear factor kappa-B kinase subunit epsilon (Homo sapiens). Particulars: at 1 µM.
Assay [12] concerns the target T5, Serine/threonine-protein kinase Nek1 (Homo sapiens) (UniProt Q96PY6).
T5 sequence (whole entry): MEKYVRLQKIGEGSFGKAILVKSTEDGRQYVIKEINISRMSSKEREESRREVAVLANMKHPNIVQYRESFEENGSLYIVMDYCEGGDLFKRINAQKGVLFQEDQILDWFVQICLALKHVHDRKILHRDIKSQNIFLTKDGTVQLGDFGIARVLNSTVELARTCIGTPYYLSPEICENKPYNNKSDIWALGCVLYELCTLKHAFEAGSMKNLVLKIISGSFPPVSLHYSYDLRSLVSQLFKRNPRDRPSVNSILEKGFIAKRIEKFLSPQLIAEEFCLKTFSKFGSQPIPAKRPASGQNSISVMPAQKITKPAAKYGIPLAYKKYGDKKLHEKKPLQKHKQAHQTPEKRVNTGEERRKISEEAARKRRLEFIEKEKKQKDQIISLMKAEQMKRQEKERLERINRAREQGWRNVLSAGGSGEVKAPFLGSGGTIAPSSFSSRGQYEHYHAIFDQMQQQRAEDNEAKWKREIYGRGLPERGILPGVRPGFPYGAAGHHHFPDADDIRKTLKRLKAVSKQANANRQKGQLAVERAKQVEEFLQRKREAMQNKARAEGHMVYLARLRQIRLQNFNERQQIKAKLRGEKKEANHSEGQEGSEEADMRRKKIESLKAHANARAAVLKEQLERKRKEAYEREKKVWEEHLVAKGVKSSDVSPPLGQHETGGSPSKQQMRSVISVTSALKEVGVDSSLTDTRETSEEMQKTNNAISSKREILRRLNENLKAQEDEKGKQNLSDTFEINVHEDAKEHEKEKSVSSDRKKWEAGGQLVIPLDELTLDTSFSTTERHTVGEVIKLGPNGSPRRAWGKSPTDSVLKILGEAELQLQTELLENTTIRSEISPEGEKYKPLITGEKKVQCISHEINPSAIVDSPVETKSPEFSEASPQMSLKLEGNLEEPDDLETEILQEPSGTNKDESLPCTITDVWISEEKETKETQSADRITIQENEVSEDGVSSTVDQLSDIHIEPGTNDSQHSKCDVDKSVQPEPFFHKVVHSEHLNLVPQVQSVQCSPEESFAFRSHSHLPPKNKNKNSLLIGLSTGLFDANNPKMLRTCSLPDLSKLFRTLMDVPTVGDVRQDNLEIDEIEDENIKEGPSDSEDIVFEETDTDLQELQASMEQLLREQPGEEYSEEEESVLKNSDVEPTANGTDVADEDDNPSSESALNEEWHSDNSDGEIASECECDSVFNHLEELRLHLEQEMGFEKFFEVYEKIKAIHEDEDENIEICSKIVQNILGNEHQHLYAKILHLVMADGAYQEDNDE
Particulars: at 0.1 µM.

In assay [13] the target is T5, Serine/threonine-protein kinase Nek1 (Homo sapiens). Particulars: at 1 µM.
The target in assay [14] is T6, Serine/threonine-protein kinase Nek2 (Homo sapiens) (UniProt P51955).
T6 sequence (whole entry): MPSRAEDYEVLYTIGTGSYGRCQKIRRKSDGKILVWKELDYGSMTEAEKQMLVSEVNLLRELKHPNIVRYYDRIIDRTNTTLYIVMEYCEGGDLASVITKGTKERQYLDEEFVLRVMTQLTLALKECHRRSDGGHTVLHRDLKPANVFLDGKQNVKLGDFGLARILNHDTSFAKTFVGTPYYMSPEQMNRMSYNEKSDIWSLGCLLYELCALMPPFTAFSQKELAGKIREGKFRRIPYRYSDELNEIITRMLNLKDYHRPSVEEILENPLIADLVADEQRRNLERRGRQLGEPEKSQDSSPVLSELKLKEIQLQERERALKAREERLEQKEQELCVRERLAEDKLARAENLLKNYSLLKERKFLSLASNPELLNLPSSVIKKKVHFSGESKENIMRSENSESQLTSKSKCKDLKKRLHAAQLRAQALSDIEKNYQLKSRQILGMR
The note with it: at 0.1 µM.

For assay [15], the target named is T6, Serine/threonine-protein kinase Nek2 (Homo sapiens). The note with it: at 1 µM.
For assay [16], the target named is Serine/threonine-protein kinase Nek6 (Homo sapiens) (UniProt Q9HC98). The note with it: at 0.1 µM.
Serine/threonine-protein kinase Nek6 (Homo sapiens), sequence (Q9HC98 whole entry): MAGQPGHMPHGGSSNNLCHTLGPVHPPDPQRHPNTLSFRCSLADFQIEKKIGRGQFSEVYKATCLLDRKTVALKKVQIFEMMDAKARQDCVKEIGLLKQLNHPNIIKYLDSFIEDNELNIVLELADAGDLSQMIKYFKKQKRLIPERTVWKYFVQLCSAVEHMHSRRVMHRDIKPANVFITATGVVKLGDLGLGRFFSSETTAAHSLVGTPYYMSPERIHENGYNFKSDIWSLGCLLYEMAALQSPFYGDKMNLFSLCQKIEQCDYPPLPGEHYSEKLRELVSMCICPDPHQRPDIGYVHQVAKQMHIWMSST
The target is the same in assay [17]. Particulars: at 1 µM.
Assay [18] deals with Serine/threonine-protein kinase Nek7 (Homo sapiens) (UniProt Q8TDX7). The note with it: at 0.1 µM.
Serine/threonine-protein kinase Nek7 (Homo sapiens), sequence (Q8TDX7 whole entry, looked up): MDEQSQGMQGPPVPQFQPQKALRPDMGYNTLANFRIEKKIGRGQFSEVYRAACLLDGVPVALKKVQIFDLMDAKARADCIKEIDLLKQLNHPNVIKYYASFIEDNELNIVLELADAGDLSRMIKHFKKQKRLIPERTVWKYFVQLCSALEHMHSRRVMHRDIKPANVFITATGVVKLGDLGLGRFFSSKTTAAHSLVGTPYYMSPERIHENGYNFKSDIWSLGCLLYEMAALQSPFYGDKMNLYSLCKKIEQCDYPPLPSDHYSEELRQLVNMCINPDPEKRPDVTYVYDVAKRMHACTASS
The target is the same in assay [19]. Particulars: at 1 µM.
Assay [20] deals with T7, Serine/threonine-protein kinase Nek9 (Homo sapiens) (UniProt Q8TD19).
T7 sequence (whole entry): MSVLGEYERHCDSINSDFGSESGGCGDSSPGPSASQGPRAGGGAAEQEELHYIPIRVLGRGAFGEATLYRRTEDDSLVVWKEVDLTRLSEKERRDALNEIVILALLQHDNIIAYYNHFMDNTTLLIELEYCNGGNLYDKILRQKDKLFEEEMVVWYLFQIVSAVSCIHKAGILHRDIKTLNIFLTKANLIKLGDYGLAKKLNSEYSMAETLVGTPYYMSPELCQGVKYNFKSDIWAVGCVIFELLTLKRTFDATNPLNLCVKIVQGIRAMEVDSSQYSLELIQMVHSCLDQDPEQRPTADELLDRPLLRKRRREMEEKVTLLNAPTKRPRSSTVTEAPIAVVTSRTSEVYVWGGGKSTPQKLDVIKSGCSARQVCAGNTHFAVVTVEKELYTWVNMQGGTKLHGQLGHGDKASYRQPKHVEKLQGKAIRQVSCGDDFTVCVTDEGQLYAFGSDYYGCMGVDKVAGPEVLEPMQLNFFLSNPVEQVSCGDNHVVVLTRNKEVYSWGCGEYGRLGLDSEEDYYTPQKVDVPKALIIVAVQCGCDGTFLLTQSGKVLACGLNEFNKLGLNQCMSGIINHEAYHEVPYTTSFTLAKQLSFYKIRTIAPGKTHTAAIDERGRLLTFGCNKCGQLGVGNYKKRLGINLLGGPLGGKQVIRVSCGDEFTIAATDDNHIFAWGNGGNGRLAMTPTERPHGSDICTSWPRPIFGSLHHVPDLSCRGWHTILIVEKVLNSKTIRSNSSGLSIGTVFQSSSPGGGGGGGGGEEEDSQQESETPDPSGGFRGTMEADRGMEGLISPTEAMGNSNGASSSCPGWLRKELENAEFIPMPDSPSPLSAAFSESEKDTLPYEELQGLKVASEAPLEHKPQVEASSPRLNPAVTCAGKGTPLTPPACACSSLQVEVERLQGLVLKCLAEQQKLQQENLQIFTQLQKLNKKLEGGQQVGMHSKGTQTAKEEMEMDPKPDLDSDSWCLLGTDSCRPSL
The note with it: at 0.1 µM.

Structures are written as SMILES.

Sphingosine kinase 1 (Homo sapiens), sequence (Q9NYA1 whole entry): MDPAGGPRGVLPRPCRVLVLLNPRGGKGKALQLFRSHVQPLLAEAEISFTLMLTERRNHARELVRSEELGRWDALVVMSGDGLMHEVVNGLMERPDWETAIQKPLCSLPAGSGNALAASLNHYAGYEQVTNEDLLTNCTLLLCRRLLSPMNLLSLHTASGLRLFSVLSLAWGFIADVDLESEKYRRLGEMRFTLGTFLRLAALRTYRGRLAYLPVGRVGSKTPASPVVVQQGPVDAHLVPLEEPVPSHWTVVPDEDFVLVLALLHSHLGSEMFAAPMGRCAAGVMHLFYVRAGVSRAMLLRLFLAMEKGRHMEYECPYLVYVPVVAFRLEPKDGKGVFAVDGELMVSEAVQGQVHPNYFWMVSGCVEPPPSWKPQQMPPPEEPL

Usually inhibition stands for the relative decrease from the control value, in per cent. As to `c1ccc(-c2nc3n(c2-c2ccc4c(c2)OCO4)CCC3)nc1`, the inhibition in assay [1] is 0.44%; in [2], -0.36%; in assay [3], 0%; in assay [4], 0.8%; in assay [5], 1.12%; in [6], 0.69%. For the same compound, the inhibition in assay [7] is -5.83%; in assay [8] it was 3.06%; in assay [9], -0.72%; in [10], 1.33%; in assay [11], 1.63%; in assay [12], 2.25%. Moreover, the inhibition in assay [13] is 1.34%; in [14], 2.03%; in assay [15], 3.36%; in [16], 1.4%; in [17] it was -0.68%; in assay [18] it was 4.7%. In addition, the inhibition in assay [19] turned out to be 3.16%; in [20], 4.73%.
